# Rows were chosen to be rich in hits. Some 2.4% of all compounds tested hit in one or more screens of this group.
# D2 ag-1: activates the human D2 dopamine receptor | HEK293 T-REx D2 cells, calcium flux agonist mode | P14416 | 340,000 compounds, 0.53% hits | activation, % at 2 µM;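 active means activation over 3 SD above normal in the single-dose calcium agonist read, cut at about 30% in these data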; further: 0% is about no effect
# Target sequence (P14416 whole entry, looked up): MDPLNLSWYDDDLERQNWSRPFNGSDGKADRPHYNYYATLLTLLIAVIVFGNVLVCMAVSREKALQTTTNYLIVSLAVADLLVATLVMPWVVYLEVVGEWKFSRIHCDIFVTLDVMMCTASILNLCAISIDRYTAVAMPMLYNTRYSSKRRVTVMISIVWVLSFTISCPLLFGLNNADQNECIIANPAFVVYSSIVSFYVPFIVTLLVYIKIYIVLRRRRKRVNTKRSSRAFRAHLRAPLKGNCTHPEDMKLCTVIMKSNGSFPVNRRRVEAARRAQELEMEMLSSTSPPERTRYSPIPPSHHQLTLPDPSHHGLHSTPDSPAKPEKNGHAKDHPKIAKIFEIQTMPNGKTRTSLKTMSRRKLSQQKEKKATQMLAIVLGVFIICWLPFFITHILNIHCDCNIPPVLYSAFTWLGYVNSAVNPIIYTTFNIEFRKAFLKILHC
#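 Agonism scored from kinetic calcium signal (1 read/sec, 180 s) following compound pin transfer, after a 10 s baseline. Cells: HEK293 Trex line expressing inducible D2 receptor coupled to calcium, dye-loaded after overnight culture at 30 C.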
# D2 PAM-1: D2 dopamine receptor (human) potentiation; potentiation, % at 10 µM; P14416; 340,000 compounds, 0.34% hits; HEK293 T-REx D2, calcium flux, EC20 dopamine potentiation;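 active means potentiation over 3 SD above the plate norm, cut at about 30% in these data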; further: 0% is about no effect
#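 Potentiation of an EC20 dopamine calcium response is measured in a force-coupled, tetracycline-inducible Hek293 Trex D2 line. Compound-only kinetic reads over 180 s flag agonists before dopamine addition.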
# D2 ag-2: human D2 receptor agonism in beta-arrestin assay | 360,000 compounds, 0.084% hits | AID 624465 | P14416 | DiscoveRx PathHunter D2 beta-arrestin, luminescence, 90 min; 100% = 57 uM dopamine signal | activation, % (concentration not given with the values); in the data active means activation above about 40%; inconclusive means between about 15% and that limit
#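 Agonist mode: compounds alone added to overnight-plated D2 PathHunter cells for 90 min at 37 C, with 57 uM final dopamine (EC100) defining full response. Beta-arrestin recruitment detected by chemiluminescent reagent, read after 1 h at ambient temperature.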
# D2 PAM-2: human D2 receptor positive allosteric modulation | 360,000 compounds, 0.23% hits | potentiation, % (concentration not given with the values) | DiscoveRx D2 beta-arrestin cells, luminescence, 90 min; 100% = 57 uM dopamine signal; in the data active means potentiation above about 50%; inconclusive means mostly about 30% to 49%
#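 D2 cells co-treated with compound plus 50 nM dopamine (EC20) for 90 min at 37 deg C to detect potentiation. Beta-arrestin recruitment was read as enzyme-fragment luminescence after 1 h at ambient temperature. Full response was set by 57 uM dopamine.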
# D2 antagonist: D2 dopamine receptor (human) antagonism. inhibition, % at 10 µM. P14416. AID 485344. 340,000 compounds, 2% hits. HEK293 TREx D2 cells, calcium flux, dopamine EC80; in the data active means inhibition above about 30%; inactive means below that, where a call was filed; further: 0% is about no effect
#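 Read-out: kinetic calcium fluorescence (1 cycle/s) in inducible HEK293 T-REx D2 cells after an EC80 dopamine addition that followed 180 s compound preincubation. Loss of the dopamine response indicates antagonism.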
# An asterisk follows results filed as active; ? = inconclusive; . = not tested or not shown.
SMILES,D2 ag-1,D2 PAM-1,D2 ag-2,D2 PAM-2,D2 antagonist
CC(=O)N1c2ccc(S(=O)(=O)N(C)CC(=O)N3CCCC3)cc2CC1C (centres undefined),0.1,41.6*,-2.2,-6.7,-23.1
CCN(CC(=O)NCc1ccc(F)cc1)C(=O)CN1CCN(c2cc(Cl)ccc2C)CC1,-1.0,-25.4,-6.5,-25.1,0.2
COc1ccc(NS(=O)(=O)c2ccc(C)c(C(=O)NCC(c3ccco3)N(C)C)c2)cc1 (centres undefined),1.3,-4.4,-1.5,-18.7,22.6
CCCCOc1ccc(Cc2c(COCC)[nH]c(=S)[nH]c2=O)cc1,1.2,-11.0,-4.2,-15.2,35.5*
COc1cc(CNc2ccc3[nH]c(=O)[nH]c3c2)cc(Br)c1OCC(=O)NC(C)(C)C,-2.1,5.0,1.7,5.8,-0.2
Cc1ccccc1C(=O)Nc1nnc(S(=O)(=O)N2CCc3ccccc32)s1,-0.8,6.4,.,.,.
COc1cccc(-n2c(=O)c3sccc3n(CC(=O)NC3CCCCC3)c2=O)c1,-0.4,1.3,-2.7,-6.0,30.5*
CC(NC(=O)CN1CCN(c2ccc(Cl)cc2)CC1)c1ccccc1 (centres undefined),-0.1,5.9,-4.6,-3.1,-6.8
COc1ccc(CCNC(=O)CCS(=O)(=O)c2cc(Br)cc3c2N(C(C)=O)CC3)cc1OC,0.1,6.2,.,.,.
CC(C)(C)OC(=O)NCCCCCc1nnc(SCc2ccccc2)o1,-1.2,1.0,2.6,-11.2,35.8*
CCN(CC)c1ccc2cc(-c3nc4ccccc4n3C)c(=O)oc2c1,71.6*,-8.3,1.6,6.5,39.6*
Cn1c(CCN2CCOCC2)nc2cc(NS(=O)(=O)c3ccccc3)ccc21,0.3,24.0,-2.4,-5.0,-2.6
CCc1ccccc1NC(=O)C1CCCN(C(=O)c2cnn(-c3ccccc3)c2-n2cccc2)C1 (centres undefined),.,11.8,.,.,.
CCOC(=O)c1sc(NC(=O)CSc2n[nH]c(-c3ccc(Cl)cc3Cl)n2)c(C#N)c1C,0.2,31.2*,-1.4,-3.4,5.9
C/C(=N\NC(=O)CN(c1ccccc1)S(C)(=O)=O)c1ccccc1O,0.2,-20.4,-0.1,-16.9,43.9*
Cc1cc2nc3s/c(=C/c4ccc(-c5ccccc5C(=O)O)o4)c(=O)n3c2cc1C,69.6*,-6.4,-7.0,-11.5,33.8*
O=c1c2cccnc2n(Cc2ccccc2F)c(=O)n1Cc1ccccc1Cl,0.7,-5.8,.,.,.
Clc1c(Cl)c(Cl)c2n[nH]nc2c1Cl,4.8,0.5,-4.7,-4.9,38.1*
COc1ccc(C(C)=O)cc1CC(=O)NCCCn1ccnc1,0.5,33.5*,0.8,-2.4,-1.5
O=C(CCCN1CC=C(n2c(=O)[nH]c3ccccc32)CC1)c1ccc(F)cc1,0.8,-22.8,-3.2,-33.4,81.3*
Cc1[nH]c2nc3ccccc3n2c(=O)c1CCC(C)C,1.3,3.4,-1.4,-6.4,15.0
CCCCOc1ccc(C(=O)N/C(=C\c2ccc(Br)cc2)C(=O)NC2CCCCC2)cc1,0.5,1.9,.,.,.
Cc1ccc(NC(=O)COc2coc(CN3CCN(c4ccccc4)CC3)cc2=O)cc1,10.6,-6.1,0.6,-9.6,9.1
COc1cccc(Cn2c(CNC(=O)Cc3cccc(C)c3)nc3cccnc32)c1,-2.5,-6.4,.,.,.
CCOC(=O)CC(NC(=O)c1cc2cc(OC)ccc2oc1=O)c1ccc(OC)cc1 (centres undefined),-0.8,13.3,.,.,.
SMILES,D2 ag-1,D2 PAM-1,D2 ag-2,D2 PAM-2,D2 antagonist
Cc1ccc(CC2C(=O)N(CC(=O)O)C(=O)C2C)cc1 (centres undefined),-0.3,-8.4,-1.6,-4.9,30.9*
COc1ccc(N2C(=O)C(CC(=O)Nc3ccccc3)N(Cc3ccc4c(c3)OCO4)C2=O)cc1 (centres undefined),0.4,13.4,3.5,-11.7,43.0*
CCOC(=O)C1CCN(C(=O)CCc2nc3ccccc3[nH]2)CC1,0.0,0.3,0.2,-5.1,60.6*
O=C(CCN1C(=O)S/C(=C\c2ccccc2)C1=O)N1CCCCC1,0.2,6.7,-3.2,-6.1,35.0*
O=C(Cn1ncc2c(=O)oc3ccccc3c21)NCCN1CCN(c2ccccc2F)CC1,37.2*,-24.7,-1.9,-6.1,-17.3
CCCCn1c(S(=O)(=O)O)nc2ccccc21,-1.5,-4.0,5.4,2.1,33.1*
Cc1cc(C)n(-c2nc(C)nc(NCc3ccccc3)n2)n1,2.8,0.9,-4.3,-42.9,6.6
Cc1ccc(NC2=C/C(=N/S(=O)(=O)c3cccs3)c3ccccc3C2=O)cc1C,0.7,-0.4,?,76.4*,-6.0
CN(Cc1ccccc1)Cc1ccccc1C(O)c1ccccc1 (centres undefined),.,.,-1.5,-23.1,.
Cc1ccc(Nc2cc(C)c(C#N)c3nc4ccccc4n23)cc1Cl,0.8,10.4,.,.,.
O=C(c1ccc(S(=O)(=O)c2ccccc2Cl)c([N+](=O)[O-])c1)N1CCN(Cc2ccccc2)CC1,9.2,6.8,?,77.9*,-7.2
Cc1cc(C(=O)N2CCC(C)CC2)on1,1.1,10.3,1.5,-3.8,-0.3
COc1cccc(C(=O)c2ncc(C(F)(F)F)cc2Cl)c1,-1.2,36.0*,0.7,-2.2,-6.2
O=C(NC1=C(Nc2ccc(Cl)cc2)C(=O)c2ccccc2C1=O)c1ccccc1,-1.4,0.7,11.7,51.2*,7.1
COc1ccc(C(CNC(=O)c2cccc(Br)c2)N2CCCC2)cc1 (centres undefined),0.3,-22.5,0.0,-14.5,40.9*
CCOc1ccc(CNC(=O)c2cc3ccccn3n2)cc1,-0.1,0.5,.,.,.
C1=CC2c3ccccc3NC(c3ccncc3)C2C1 (centres undefined),1.1,3.2,14.1,70.4*,-15.9
COc1ccc(S(=O)(=O)Nc2ccc(N3CCOCC3)cc2)cc1Br,0.0,5.3,-0.4,-35.9,30.5*
CCOc1cccc2sc(NC(=O)c3ccc(S(=O)(=O)N4CCCCC4)cc3)nc12,-0.8,5.2,.,.,.
CCOC(=O)CSc1nc2c(sc3ccccc32)c(=O)n1Cc1ccc(OC)cc1,.,1.8,.,.,.
O=C(NCc1cccc(Cl)c1)c1cccn1-c1nnc(N2CCCC2)s1,.,-1.1,.,.,.
O=C(Nc1ccccc1)c1nc[nH]c1C(=O)N1CCc2ccccc2C1,-0.5,-26.6,2.0,-18.3,10.2
CC(c1ccco1)N(C(=O)c1ccccc1F)c1ccccn1 (centres undefined),-0.3,1.3,0.5,-1.1,-0.7
COc1ccc(N(C)S(=O)(=O)c2cccc(C(=O)NCC(c3ccco3)N3CCCC3)c2)cc1 (centres undefined),-0.2,-19.8,-5.5,-44.4,22.7
O=C(NCCc1ccc(Cl)cc1)C1CCN(c2ncccn2)CC1,-1.8,9.6,-1.5,-26.1,60.9*
N=c1c(C(=O)NCc2ccco2)cc2c(=O)n3ccccc3nc2n1Cc1ccccc1,-0.2,-21.5,-3.3,-32.1,37.8*
CCOc1ccc(C(=O)N2CC(=O)Nc3ccc(C)cc3C2c2ccc(F)cc2)cc1OCC (centres undefined),2.3,10.3,.,.,.
Cc1ccccc1NC(=O)CSc1cn(CC(=O)N2CCCCCC2)c2ccccc12,-0.5,-0.9,.,.,.
O=C(O)C1CCN(C(=O)COc2ccc3c4c(c(=O)oc3c2)CCC4)CC1,5.5,16.3,-2.7,-7.1,14.9
